Compound activity (PubChem)
NPC1 promoter act: NPC1 promoter activation; Potency, µM (highest dose often 9.22 µM), for inactives: at the top dose activation, usual class: activators; Huh7 NPC1 promoter luciferase reporter, 24 h; 320,000 tested, 2.4% active; note: % of control where 0% means no effect; nearly all actives have a fitted effect of over 60% in size
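Readout is luciferase luminescence, reflecting NPC1 promoter activation in stably transfected Huh7 cells after 24 h compound exposure at 37 °C in reduced-serum medium with 10% FBS.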
Rab9 prom act: Rab9 promoter activation. 320,000 tested, 2.8% active. Huh7 Rab9 promoter-luciferase reporter, luminescence, 24 h. Potency, µM (doses to about 9.22 µM), without a hit: top-dose activation, negative = inhibition, actives largely listed as activators; note: % of control where 0% means no effect; nearly all actives have a fitted effect of over 60% in size
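Using Huh7 cells stably transfected with Rab9 promoter–luciferase, compounds were incubated 24 h at 37 °C, 5% CO2; luciferase luminescence was read 10 min after reagent addition.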
FLuc counter: inhibits or activates purified firefly luciferase, miR-21 counter-screen. P08659. purified FLuc, Km substrates, luminescence inhibition. Potency, µM (series often up to 57.5 µM), for the others: top-dose activity change, negative = inhibition, usual class: inhibitors. 360,000 tested, 6.9% active. AID 588342;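 note: plate controls were vehicle for no effect and reference inhibitor for full effect; nearly all actives have a fitted effect of over 55% in size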
Target sequence (P08659 whole entry, looked up): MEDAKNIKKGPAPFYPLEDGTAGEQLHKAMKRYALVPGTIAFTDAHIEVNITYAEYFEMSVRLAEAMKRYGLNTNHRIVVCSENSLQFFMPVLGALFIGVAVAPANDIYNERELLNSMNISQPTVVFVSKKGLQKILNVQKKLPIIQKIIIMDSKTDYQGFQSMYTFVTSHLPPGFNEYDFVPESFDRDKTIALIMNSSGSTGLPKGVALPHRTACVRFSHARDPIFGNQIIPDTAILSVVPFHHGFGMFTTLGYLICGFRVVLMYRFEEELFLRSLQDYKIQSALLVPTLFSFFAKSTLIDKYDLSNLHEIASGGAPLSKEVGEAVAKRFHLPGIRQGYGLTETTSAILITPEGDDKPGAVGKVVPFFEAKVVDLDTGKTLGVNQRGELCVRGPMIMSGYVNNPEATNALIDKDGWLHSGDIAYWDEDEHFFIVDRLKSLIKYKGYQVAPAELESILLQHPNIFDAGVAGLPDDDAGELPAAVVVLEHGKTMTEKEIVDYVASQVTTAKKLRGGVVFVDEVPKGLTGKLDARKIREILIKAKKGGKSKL
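Purified P. pyralis luciferase, 10 nM final, with Km-level 10 uM D-luciferin and 10 uM ATP in 50 mM Tris acetate pH 7.5, 10 mM Mg acetate, 0.01% Tween-20, 0.05% BSA; 6-point qHTS titration about 60 µM downward; luminescence read.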
ELG1 repair inh: inhibitors of ELG1-dependent DNA repair in HEK293T cells. HEK293T ELG1-luciferase reporter, luminescence, 16 h; DNA damage induced by 5-fluorouridine. Potency, µM (top dose mostly 46.1 µM), for the others: at the top dose activity change, negative = inhibition, usual class: inhibitors. 330,000 tested, 2.3% active; note: % is set by controls: 0 for no effect and ±100 for the full control effect; nearly all actives have a fitted effect of over 55% in size
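In this reporter screen, reduction of luminescence relative to DMSO vehicle indicated activity. Compounds and 5-fluorouridine were added together to 2,000 cells per well, incubated for 16 hr at 37 °C, then developed with ONE-Glo.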
ELG1 genotoxic: induces genotoxicity in HEK293T cells with luciferase-tagged ELG1 | 330,000 tested, 1.3% active | Potency, µM (top dose mostly 46 µM), inactives show top-dose activity change, positive = activation, most hits filed as activators | AID 504466 | HEK293T ELG1-luciferase reporter, luminescence, 16 h; note: % of control where 0% means no effect; nearly all actives have a fitted effect of over 60% in size
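After overnight (16 hr) compound treatment at 37 °C, ELG1-luciferase HEK293T cells were lysed with ONE-Glo; luminescence quantified 30 min later at room temperature.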
SMN2 splice up: increases expression of the SMN2 splice variant | HEK293 SMN2-luciferase splicing reporter, luminescence, 30-36 h | AID 1458 | Potency, µM (series often up to 46.1 µM), inactives show top-dose activity change, positive = activation, most hits filed as activators | 210,000 tested, 2.8% active; note: % of control where 0% means no effect; nearly all actives have a fitted effect of over 55% in size
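HEK293 cells carry an SMN2 […]–luciferase reporter in which exon 7 inclusion puts luciferase in frame. Cells were plated 10-12 h before compound addition, then incubated 30-36 h at 37C. ONE-Glo luminescence was read; sodium butyrate at 4.5 mM final served as control.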
* = called active by the depositor; ? = inconclusive; . = not tested or not shown; [ ] = another dose, or the depositor's remark. This is a sample that favours compounds with a hit; in the whole collection about 9.3% have one here. Calls come from the whole dose curve; as a rule, active = well fitted curve in the direction sought with a large enough effect; inconclusive = small, poorly fitted or top-dose-only effect, or another doubt; inactive = no such curve, though single readings can be large; an effect the other way counts as inactive or inconclusive. Potency is the fitted concentration of half-maximal effect.

SMILES	NPC1 promoter act	Rab9 prom act	FLuc counter	ELG1 repair inh	ELG1 genotoxic	SMN2 splice up
S=C1NC2(CCS1)Oc1ccccc1C1CC(c3ccccc3)=NN12 (centres undefined)	1%	1%	27µM*	?	6%	.
NC(=O)C(=O)N/N=C1\CCc2ccccc21	7%	21%	11µM*	?	?	13µM*
O=C(OCC(=O)c1cccs1)c1cccc(C(=O)OCC(=O)c2cccs2)n1	-2%	9%	12µM*	1%	-1%	2%
COc1ccc(C(c2sc3ncnn3c2O)N2CC(C)OC(C)C2)cc1OC (centres undefined)	-2%	-2%	19µM*	?	15%	24%
COCn1c(-c2cccc(Br)c2)nc2ccccc21	2%	22%	17µM*	?	?	.
Cc1ccc2nsnc2c1NC(=O)c1ccc([N+](=O)[O-])cc1	-21%	-31%	1%	16µM*	-13%	-65%
O=C(CCC(=O)Nc1ccccc1)NCCO	-3%	5%	-1%	14%	1%	-7%
O=C(c1cc2ccccc2oc1=O)N(Cc1ccccc1F)C1CCS(=O)(=O)C1 (centres undefined)	24%	?	17µM*	?	?	.
O=C(c1ccco1)N1CCN(C(=O)c2ccc(CS(=O)c3ccc(Cl)cc3)o2)CC1 (centres undefined)	-1%	-5%	2%	5%	-1%	.
COc1ccc(C(c2sc3ncnn3c2O)N2CCN(c3ccccc3F)CC2)cc1OC (centres undefined)	0%	1%	7.6µM*	?	?	-26%
CC(=O)Nc1ccc(C(=O)NNC(=O)C2C3CCCCC32)cc1 (centres undefined)	2%	0%	-1%	-4%	15%	.
O=C(OCc1ccccc1)c1cccc(-c2nnc(-c3ccccc3)o2)c1	1.6µM*	?	-19%	?	?	?
C/C(=C\C(=S)Nc1ccccc1)Nc1ccccc1	1%	-4%	3.8µM*	?	1%	15%
COc1cc(NS(=O)(=O)c2ccc(NC(=O)CSC3=NCCS3)cc2)nc(OC)n1	-5%	1%	4%	?	12%	-10%
COC(=O)c1c(-c2ccccc2)csc1NC(=O)c1c(-c2ccccc2)noc1C	0%	20%	2%	?	-11%	?
Clc1ccc(CSc2ncn(-c3ccccc3)n2)cc1	2%	2%	-29%	28%	2%	16%
CS/C(N)=N/N=C/c1cc(C)ccc1O	1.1µM*	0.16µM*	1.2µM*	?	7.3µM*	.
CCCn1nc(C(=O)NNC(=O)c2cccc(S(=O)(=O)NC(C)C)c2)c2ccccc2c1=O	-1%	0%	4%	?	-3%	.
CN(CC1CCCCO1)C(=O)c1cc(COc2ccc(F)cc2Cl)on1 (centres undefined)	?	2.8µM*	?	0%	-2%	.
CCCCN(C)C(=O)c1cc2cc3cc(OC)ccc3nc2o1	?	3.5µM*	13µM*	?	-2%	?
CC(NC(=O)C(=O)NCC1CCCO1)c1ccccc1 (centres undefined)	0%	6%	4%	23%	3%	20%
COc1cc2ccccc2cc1C(=O)OCC(=O)N1CCOCC1	2%	-1%	-3%	-6%	-4%	-3%
Cc1ccc2nc(-c3ccc(NC(=O)CN4CCN(C(=O)c5ccco5)CC4)cc3)sc2c1	?	?	4.8µM*	?	?	?
Cc1cc(C)cc(N(CC(=O)Nc2ccc(-c3nc4ccc(C)cc4s3)cc2)S(C)(=O)=O)c1	?	?	5.4µM*	?	?	3%[1.84 µM]
CCOc1ccc(-c2nc(CSc3nnc(N)s3)cs2)cc1OC	-3%	13%	?	?	5%	11%
SMILES	NPC1 promoter act	Rab9 prom act	FLuc counter	ELG1 repair inh	ELG1 genotoxic	SMN2 splice up
O=C(Cc1ccc(Br)c2ccccc12)N/N=C/c1ccccn1	0%	0%	-17%	9.2µM*	-6%	-31%
O=C(Nc1cccc(F)c1)[C@@H](c1ccccc1)N1Cc2ccccc2C1=O	.	.	-2%	.	.	0%
C/C(=N\NC(=O)c1c(Cl)c(C)nn1C)c1cccc(NC(=O)c2cccc(F)c2)c1	2%	16%	11µM*	?	-17%	.
Cc1cc(=O)[nH]c(SCC(=O)Nc2c(C)n(C)n(-c3ccccc3)c2=O)c1C#N	-4%	-9%	1%	-1%	-1%	.
O=C(Nc1nc2c(s1)CCCC2)c1cccnc1	2.5µM*	?	12µM*	?	2.1µM*	.
C=CCn1c(C)nc2c(sc3nc4c(cc32)COC(C)(C)C4)c1=O	1.8µM*	2µM*	11µM*	?	?	.
Cc1cccc(OCC(=O)Nc2ccc(-c3nc4ccccc4o3)cc2)c1C	.	.	1%	.	.	?
O=C1NC(=S)S/C1=C\c1coc2ccccc2c1=O	5%	?	19µM*	17%	8%	2%
COc1ccc(-n2nc3cc(C)c(N)cc3n2)cc1Cl	2.2µM*	2.8µM*	1.1µM*	?	?	.
CCOc1ccc(S(=O)(=O)NCCC(=O)N2CC(C)CC(C)C2)cc1 (centres undefined)	0%	-2%	2%	2%	1%	.
O=C(NC1CCCC1)c1noc2c1CCCCC2	?	?	?	?	14µM*	10µM*
O=C(Nc1ccc(-c2cn3ccsc3n2)cc1)C1CCCC1	4µM*	3.2µM*	1.3µM*	?	1.8µM*	?
COc1ccc(C(=O)c2ccccc2O)c(O)c1	-1%	2%	1%	7%	5%	2%
Oc1ccccc1C1=Nc2nc3ccccc3n2C(c2ccccc2)C1 (centres undefined)	7%	16%	11µM*	?	?	19%
Cc1ccc(NC(=O)Nc2nnc(-c3ccccc3F)s2)cc1	?	?	-12%	?	9%	.
CCCn1nnc(NC(=O)c2cccc(OCC(C)C)c2)n1	23%	26%	?	?	16%	6%
COc1ccc2sc3ccccc3c(=O)c2c1OC	?	?	15µM*	?	?	19%
O=C(NC1CCCCC1)c1cc(-c2ccc(F)cc2)on1	1.4µM*	3.2µM*	-9%	?	16%	.
